From PubChem BioAssay
This is a sample that favours compounds with a hit; in the whole collection about 1.7% have one here.
TrxR1 inh: rat TrxR1 inhibition. recombinant rTrxR1, NADPH fluorescence consumption, selenite substrate. Potency, µM (doses to about 114 µM), hits mostly inhibitors. 390,000 compounds, 1% hits. AID 588453; note: nearly all actives have a fitted effect of over 65% in size
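Rat TrxR1 (90 nM in the dispensed reagent) was pre-reduced with 400 uM NADPH for 5 min at room temperature, then incubated with compound for 15 min. After 400 uM selenite was added, NADPH fluorescence (Ex 340/Em 450 nm) was followed for 8 min.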
TrxR1 substrate: rat thioredoxin reductase 1 substrate activity. O89049. purified TrxR1 substrate turnover, NADPH consumption readout. Potency, µM (doses to about 114 µM). 390,000 compounds, 0.01% hits; note: nearly all actives have a fitted effect of over 50% in size
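Rat TrxR1, dispensed at 90 nM, was prereduced with 400 uM NADPH (final) for 5 min at ~22 deg C, then incubated with compound 15 min before 400 uM selenite. A first-read NADPH fluorescence drop versus no-compound background flagged substrates.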
Apoferritin bind: binds horse apoferritin like a general anesthetic; P02791; apoferritin/1-aminoanthracene competitive binding, fluorescence; Potency, µM (doses to about 77.5 µM), actives largely listed as inhibitors; 350,000 compounds, 0.074% hits; AID 485281; note: nearly all actives have a fitted effect of over 20% in size
Target sequence (P02791 2-175 limits assumed): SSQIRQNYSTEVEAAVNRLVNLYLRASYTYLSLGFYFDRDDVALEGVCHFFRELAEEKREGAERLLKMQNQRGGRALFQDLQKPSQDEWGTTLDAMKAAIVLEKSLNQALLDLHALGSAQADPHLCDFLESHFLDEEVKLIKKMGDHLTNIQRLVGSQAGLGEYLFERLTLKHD
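Horse-spleen apoferritin (10 uM) in 50% saturated 1-aminoanthracene in PBS was incubated 10 min at room temperature with compound. Fluorescence (ex 380, em 535 nm) was normalized to free and bound 1-AMA, with concentration-response fitted by a four-parameter Hill equation.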
GRP78 ERSR act: ER stress response induction in glioma | U87-MG GRP78 promoter luciferase reporter, 16 h | Potency, µM, actives largely listed as activators | 420,000 compounds, 0.02% hits | AID 602332; note: series mostly up to about 76 µM; nearly all actives have a fitted effect of over 35% in size
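ERSR induction read as luciferase luminescence (Bright-Glo, 10 min at room temperature) in stably transfected human U87-MG glioma cells exposed to compounds for 16 h, using GRP78 as sensor.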
ALOX12 inh: blocks human arachidonate 12S-lipoxygenase. purified 12hLO, xylenol orange hydroperoxide absorbance. Potency, µM (doses to about 108 µM), usual class: inhibitors. 580,000 compounds, 1.1% hits. AID 1671190
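Hydroperoxide product was detected by ferrous iron/xylenol orange as the 573 to 405 nm absorbance ratio. Arachidonic acid at 40 uM (final) was turned over for 30 min at room temperature by 150 nM human 12hLO, pH 7.0 Hepes buffer, after 15 min compound preincubation.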
IDH1 R132H inh: human IDH1 R132H inhibition | O75874 | IDH1-R132H enzyme, NADPH consumption, diaphorase/resazurin fluorescence | Potency, µM (doses to about 76.6 µM), most hits filed as inhibitors | 390,000 compounds, 0.093% hits | AID 602179; note: nearly all actives have a fitted effect of over 65% in size
Target sequence (O75874 whole entry R132H, stated change not applied): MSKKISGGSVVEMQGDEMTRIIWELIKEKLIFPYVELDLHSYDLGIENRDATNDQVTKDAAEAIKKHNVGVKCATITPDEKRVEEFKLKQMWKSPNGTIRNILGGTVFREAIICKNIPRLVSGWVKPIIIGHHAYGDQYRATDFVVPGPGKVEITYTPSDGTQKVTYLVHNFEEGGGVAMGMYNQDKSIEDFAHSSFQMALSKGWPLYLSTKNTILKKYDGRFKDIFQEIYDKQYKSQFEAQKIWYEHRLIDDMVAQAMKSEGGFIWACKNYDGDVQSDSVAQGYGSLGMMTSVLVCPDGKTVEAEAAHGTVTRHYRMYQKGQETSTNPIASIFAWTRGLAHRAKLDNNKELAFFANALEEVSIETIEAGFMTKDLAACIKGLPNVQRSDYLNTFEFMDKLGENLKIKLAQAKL
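IDH1-R132H (0.5 ug/mL) preincubated 30 min with compound, then NADPH (0.016 mM) and alpha-KG (2 mM) added; 80 min at RT, pH 7.5. Remaining NADPH coupled via diaphorase/resazurin to fluorescence (540/590 nm); concentration-response curves normalized to no-enzyme control.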
Of the large screens only hits and unclear results are named; the others gave an inactive call; ! = not confirmed by another sample. Calls come from the whole dose curve; as a rule, active = well fitted curve in the direction sought with a large enough effect; inconclusive = small, poorly fitted or top-dose-only effect, or another doubt; inactive = no such curve, though single readings can be large; an effect the other way counts as inactive or inconclusive.

OCCN=c1cc(-c2ccccc2)oc2ccc(Cl)cc12	Apoferritin bind inconclusive (no result: ALOX12 inh)
CO[C@@H]1COC(=O)[C@H]2CCCN2C(=O)[C@@H](C)COC(=O)CCC[C@H]1C	none (no result: TrxR1 inh, TrxR1 substrate, ALOX12 inh, IDH1 R132H inh)
O=C(N/C=C/c1ccco1)NCc1ccccc1	ALOX12 inh inconclusive
S=c1[nH]nc(-c2cc(-c3ccco3)[nH]n2)n1-c1ccccc1	ALOX12 inh 22.4µM
Cc1ccc(CNC(=O)c2c(-c3ccccc3Cl)noc2C)cc1	none
Cc1ccc(C(Nc2ccccn2)c2ccc3cccnc3c2O)cc1 (centres undefined)	TrxR1 inh inconclusive, ALOX12 inh 17.8µM
O=C(NC(NNc1ccc([N+](=O)[O-])cc1)(C(F)(F)F)C(F)(F)F)c1ccccc1Cl	TrxR1 inh 3.16µM, Apoferritin bind inconclusive, ALOX12 inh inconclusive
CCOc1cc(/C=C/C(=O)c2ccccc2Cl)cc(Cl)c1O	ALOX12 inh 35µM (no result: TrxR1 inh, TrxR1 substrate, Apoferritin bind, GRP78 ERSR act, IDH1 R132H inh)
Cc1ccc2nc3cc([N+](=O)[O-])cc([N+](=O)[O-])c3cc2c1	TrxR1 inh 50µM
NC(=S)NN=C1c2ccccc2-c2ccccc21	ALOX12 inh 35µM
Cc1ccc(N/N=C/c2ccc(C#N)cc2)cc1Cl	ALOX12 inh 3.16µM (no result: TrxR1 inh, TrxR1 substrate, Apoferritin bind, GRP78 ERSR act, IDH1 R132H inh)
CN/N=C/c1ccc(C#N)cc1	none
O=C(Cn1sc2ccccc2c1=O)NC12CC3CC(CC(C3)C1)C2	Apoferritin bind 16µM (no result: ALOX12 inh)
CCN(CC)c1ccc(NC(=O)CCS(=O)(=O)c2cccc3nsnc23)c(C)c1	TrxR1 inh 79.4µM!
CC(C)Oc1ccc(OCCn2c(=S)[nH]c3c(N)ncnc32)cc1	ALOX12 inh 45µM
O=C(Cc1cccc(F)c1)N1CCC(c2nc(-c3ccccc3)no2)C1 (centres undefined)	none (no result: TrxR1 inh, TrxR1 substrate, Apoferritin bind, GRP78 ERSR act, IDH1 R132H inh)
NC(=NCc1ccc(Cl)cc1Cl)NC(=O)c1nc(Cl)c(N)nc1N	Apoferritin bind inconclusive, ALOX12 inh inconclusive (no result: TrxR1 inh, TrxR1 substrate, IDH1 R132H inh)
O=C(C1CCN(C2CC(=O)N(c3cccc(Cl)c3)C2=O)CC1)N1CCCCCC1 (centres undefined)	none
C=CC[C@H]1CC=C[C@H](CC=C)[N+]1(C)C	ALOX12 inh 7.08µM! (no result: TrxR1 inh, TrxR1 substrate, Apoferritin bind, GRP78 ERSR act, IDH1 R132H inh)
O=C(CN1N=C(c2ccc(Cl)cc2)CCC1=O)NCCc1ccccc1	Apoferritin bind inconclusive
C[S+](=O)([O-])CCn1ncc2cc(OCc3cccc(-c4ccc(F)cc4)c3)ccc21	none (no result: TrxR1 inh, TrxR1 substrate, Apoferritin bind, GRP78 ERSR act, IDH1 R132H inh)
Cc1nc(Oc2ccccc2)c2ccccc2n1	none
CN1CCO/C1=C(\C(Cl)=C(Cl)Cl)[N+](=O)[O-]	ALOX12 inh inconclusive
N#Cc1ccccc1OCC(=O)NC12CC3CC(CC(C3)C1)C2	none (no result: TrxR1 inh, TrxR1 substrate, Apoferritin bind, GRP78 ERSR act, IDH1 R132H inh)
Cc1ccc(OCCN(C)C(C)c2nc3ccccc3c(=O)[nH]2)cc1 (centres undefined)	none (no result: TrxR1 inh, TrxR1 substrate, Apoferritin bind, GRP78 ERSR act, IDH1 R132H inh)
CN(CC(=O)NC1(C)CCS(=O)(=O)C1)Cc1ccc(Cl)cc1 (centres undefined)	none (no result: TrxR1 inh, TrxR1 substrate, Apoferritin bind, GRP78 ERSR act, IDH1 R132H inh)
CN1C(=O)C(n2ccc3ccccc32)c2cc(Cl)ccc21 (centres undefined)	none (no result: TrxR1 inh, TrxR1 substrate, Apoferritin bind, GRP78 ERSR act, IDH1 R132H inh)
O=C(C1CCCN(Cc2cccc3ccccc23)C1)N1CCc2ccccc2C1 (centres undefined)	ALOX12 inh 0.63µM (no result: TrxR1 inh, TrxR1 substrate, Apoferritin bind, GRP78 ERSR act, IDH1 R132H inh)
Clc1ccc(C2Nc3cccc4cccc(c34)N2)cc1	TrxR1 inh 35.5µM, ALOX12 inh 4.47µM
CCCc1nc2ccc(C)cn2c1Cc1ccc(C)cc1	ALOX12 inh inconclusive (no result: TrxR1 inh, TrxR1 substrate, Apoferritin bind, IDH1 R132H inh)
Cc1ccn2c(NC3CCCC3)c(-c3cccs3)nc2c1	ALOX12 inh 31.6µM
Cc1c(C)c2c(OCC(=O)NCC(=O)NCC(=O)O)cc3c(c2oc1=O)CCC(C)(C)O3	none
COC(=O)C(NNc1ccccc1)(NC(=O)c1ccc(F)cc1)C(F)(F)F (centres undefined)	none
Cc1cccc(Nc2nc(-c3cc4ccccc4oc3=O)cs2)c1	ALOX12 inh 39.8µM (no result: TrxR1 inh, TrxR1 substrate, Apoferritin bind, GRP78 ERSR act, IDH1 R132H inh)
CCCOC(=O)c1ccc(NC(=O)C2C3C=CC(O3)C2C(=O)O)cc1 (centres undefined)	TrxR1 inh 39.8µM, ALOX12 inh inconclusive
